Pf apPOL inh – Pf-apPOL inhibitors, biochemical, fluorescence; actives 0.25% (n = 210,000); Plasmodium falciparum apicoplast DNA polymerase (apPOL); inhibition, % at 10 µM; Recombinant Pf-apPOL, molecular beacon fluorescence, 1.5 h
mHTT CaM bind – mutant huntingtin-calmodulin interaction inhibitors – biochemical, AlphaScreen, primary screen. P42858. AlphaScreen His-mHTT/GST-CaM binding, luminescence. inhibition, % at 15 µM. actives 3.6% (n = 190,000). AID 1671202, 2021;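 further: 0% = both proteins with DMSO and 100% = one protein alone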
* marks the source's active call; other numbers are inactive results; i = inactive; nt = not tested or not shown; ! = a repeat was not active. A selection: hits, their analogues and other compounds. The true share with any hit is near 3.5%. No stated cut-off is given here; in the data, active means inhibition above about 50%; inactive means the rest.

SMILES	Pf apPOL inh	mHTT CaM bind
C=C1CCN([C@@H](CC(C)C)C(=O)Nc2ccc(OC)cc2)S(=O)(=O)c2ccccc21	-4.1	0.9
COCCn1cc2c3c(cccc31)CN(C(=O)Nc1ccc(OC)cc1OC)CC2	-4.2	36.8
O=C(NC(Nc1ccccc1Cl)C(Cl)(Cl)Cl)c1cccc([N+](=O)[O-])c1 (stereo unspecified)	-4.2	74.0*
Cc1cc(C2CCCN2C(=O)Nc2ccccc2)on1 (stereo unspecified)	-3.8	-7.0
COC(=O)c1ccc(NC(=O)C(=O)NCC(c2ccco2)N2CCc3ccccc32)cc1 (stereo unspecified)	-4.8	-1.2
COc1cccc(NC(=O)CCS(=O)(=O)c2ccc(Br)s2)c1	-14.1	-6.0
O=C(Nc1ccccc1)N1CCc2[nH]cnc2C1c1ccccc1 (stereo unspecified)	-0.1	14.8
Cc1[nH]c2ccccc2c1SCCNC(=O)c1cccc(Cl)c1	-17.5	23.0
O=[N+]([O-])c1cc(C=Nc2ccc3nc(-c4ccccc4)[nH]c3c2)c(O)c([N+](=O)[O-])c1	-3.6	19.0
CCOc1ccc(Nc2nc(-c3c(C)nc4cc(C)ccn34)cs2)cc1	-26.0	67.1*
COc1ccccc1CN1CCC(C(=O)NCCc2ccccc2)CC1	-4.5	-7.7
CS(=O)(=O)N1CCN(CCNC(=O)NCCc2ccccc2)CC1	-1.2	-9.5
CC(=O)Nc1ccc(/C=C2\OC(=O)c3c2cc(C)[nH]c3=O)cc1	-4.5	2.0
CC(=O)Nc1ccc2c(c1)C1C=CCC1C(c1ccc(Br)cc1)N2 (stereo unspecified)	72.7*	86.2*
CC(=O)N1CCCC1c1nc2cc(-c3ccc(N(C)C)cc3)ccc2o1 (stereo unspecified)	-10.5	85.6*
CCOc1cc2c(cc1OCC)C1CC(=O)N(c3ccc(C)cc3)C(=O)N1CC2 (stereo unspecified)	-4.4	3.7
Cc1nn(C)c(C)c1Sc1ccc(Br)cc1	-2.8	59.7*!
Cc1ccccc1NCC(O)Cn1c(C)c(C)c2ccccc21 (stereo unspecified)	1.4	96.0*
COc1cccc2c1OC(c1cccc(F)c1)N1N=C(c3ccco3)CC21 (stereo unspecified)	-17.4	32.0
N#Cc1cccc(NC(=O)c2ccncc2)c1	-6.7	nt
CCC1(C)CC(CCNCc2ccc(OC)c(OC)c2)(c2ccccc2OC)CCO1 (stereo unspecified)	-11.2	12.0
CCNC(=O)N1CCCN(C2CCN(Cc3ccccc3)C2=O)CC1 (stereo unspecified)	2.1	-4.2
O=[N+]([O-])c1cc2c(cc1CN1CCN(c3cccc(Cl)c3)CC1)OCO2	-2.2	77.0*
c1csc(C2=NN3C(C2)c2ccccc2OC32CCCC2)c1 (stereo unspecified)	-0.7	56.0*
COCCNC(=O)c1cc2n(n1)C(C(F)(F)F)CC(c1ccc(OC)cc1)N2 (stereo unspecified)	-1.1	13.0
SMILES	Pf apPOL inh	mHTT CaM bind
COc1ccccc1C(=O)Nc1cc(Br)cc2cccnc12	8.9	19.0
CC(C)c1noc(-c2cccnc2N2CCCN(C(=O)c3ccc(N(C)C)cc3)CC2)n1	-0.3	27.1
CCOc1ccc(NS(=O)(=O)c2ccc(NS(=O)(=O)c3ccccc3)cc2)cc1	-3.5	-2.6
COc1ccc(NC(NC(=O)c2cc([N+](=O)[O-])cc([N+](=O)[O-])c2)C(Cl)(Cl)Cl)cc1 (stereo unspecified)	-5.8	69.0*
C=CCn1c(SCC(=O)O)nnc1-c1ccc(Cl)cc1Cl	0.0	-8.9
CC(C)n1c(=O)c2c(ncn2Cc2ccc(F)c(F)c2)n(-c2ccc(F)cc2)c1=O	0.4	19.2
COc1ccc(CNC(=O)Cc2ccccc2)cc1OC	5.5	-2.8
NS(=O)(=O)c1ccc(CCNC(=O)c2ccc3c(c2)NC(=O)C2CCCCN32)cc1 (stereo unspecified)	-2.1	1.6
COc1ccc(S(=O)(=O)N2CCOCC2)c2cccnc12	15.2	3.0
O=S1(=O)N[C@H](Cc2ccccc2)COc2cccc(N3CCN(Cc4ccccc4F)CC3)c21	-5.7	62.3*
COc1ccc(C)cc1NC(=O)CN1CCc2ccccc2C1C(=O)N1CCC(C)CC1 (stereo unspecified)	-5.1	60.8*
CCOC(=O)Nc1nc2c(s1)CN(S(=O)(=O)c1ccsc1C(=O)OC)CC2	-8.4	1.5
Cc1cccc(N2COc3ccc(Cl)cc3C2)c1C	-0.2	96.0*
CC(=O)Nc1nnc(SCc2cc(=O)c(OC(=O)c3ccco3)co2)s1	20.1	0.4
O=C(c1ccc(OCC2CCCN2C(=O)c2ccccc2F)cc1)N1CCOCC1 (stereo unspecified)	24.5	0.6
COc1ccc(NS(C)(=O)=O)cc1	5.3	-11.9
CC(C)(C)NC(=O)NC1CCN(C(=O)c2ccccc2)C1 (stereo unspecified)	-0.1	-0.3
O=[N+]([O-])c1cc(Cl)cc(C=Nc2ccc(-c3nc4ncccc4o3)cc2)c1O	-19.7	15.0
O=C(/C=C/c1ccc2c(c1)OCO2)Nc1c2c(nn1-c1ccc(F)cc1)CSC2	-2.8	23.0
COc1ccc(C)cc1NC(=O)c1cc(S(=O)(=O)NCCc2ccccc2)ccc1F	-4.2	64.0*
CCN(CC)c1ccc(C=NCCc2ccccc2)c(O)c1	1.6	80.0*
O=[N+]([O-])c1ccc(Nc2c[nH]c3ccccc23)cc1	0.6	89.0*
CCOc1ccccc1NC(=O)c1c(NCc2ccccn2)sc2c1CCCCC2	-21.8	73.0*
O=C(NC1CC(=O)N(Cc2ccccc2)C1)c1ccccc1Cl (stereo unspecified)	-5.6	-8.7
CC(C)CC(=O)N1CCCC1c1nc2cc(-c3ccc(N(C)C)cc3)ccc2o1 (stereo unspecified)	-7.1	87.3*
SMILES	Pf apPOL inh	mHTT CaM bind
COc1ccc(-c2ccccc2)cc1NCc1ccc2c(c1)OCO2	-2.1	56.9*
Cc1cccc(NC(=O)N2CCC(n3cnc4c(Cl)cccc4c3=O)CC2)c1	0.2	6.2
N#C/C(=C\c1cccc(F)c1)c1nc2ccccc2[nH]1	-4.0	100.0*
NS(=O)(=O)c1ccc(NC(NC(=O)c2cccc([N+](=O)[O-])c2)C(Cl)(Cl)Cl)cc1 (stereo unspecified)	-4.4	29.0
CCn1c(N2CCC(C(=O)N3CCN(c4ccccc4F)CC3)CC2)cc(=O)n(C)c1=O	0.4	61.9*
O=C(NCc1ccc(F)cc1)c1ccc(N2CCN(c3ccccn3)CC2)c([N+](=O)[O-])c1	-2.3	59.0*
Cc1cc(C)c(S(=O)(=O)N=C2C=CC(=O)C(Br)=C2)c(C)c1	-4.5	53.0*
O=C(O)C1C2CC3CC(C2)CC1C3 (stereo unspecified)	-5.8	-1.6
O=c1cc(-c2ccc(O)cc2)oc2cc(O)cc(O)c12	6.5	nt
O=C(Nc1ccc(Cl)cc1)C1CCC(CNS(=O)(=O)c2cccs2)CC1 (stereo unspecified)	5.2	7.0
O=c1cc(-c2ccccc2)[nH][nH]1	-6.1	100.1*
O=C1CC(C(=O)N2CCc3ccccc3C2)CN1CCc1c[nH]c2ccc(F)cc12 (stereo unspecified)	2.1	46.0
O=C1OC(/C=C/c2ccccc2)=NC/1=C/c1cccc(Cl)c1	-0.9	8.0
CCN1c2ccccc2C(=O)NC12CCN(C(=O)c1cc(C)cc(C)c1)CC2	-0.5	-13.3
Cc1cccc(CNC(=O)c2nn(C)c3c2CN(C(=O)c2ccccc2F)CC3)c1	-6.9	42.7

Bioassay records (PubChem)
